Experimental data published in PubChem BioAssay AID1851 (National Center for Advancing Translational Sciences (NCATS), 2009).
Screen size: about 16,000 compounds; about 2,600 (16%) were called active. Roughly 20% stayed inconclusive and do not appear here. Not all results are given here. Unmarked numbers belong to inactive results. Calls follow the shape of the dose curve; as a rule, active = well fitted curve in the direction sought with a large enough effect; inconclusive = small, poorly fitted or top-dose-only effect, or effect the other way; inactive = no such curve, though single readings can be large or run the other way.
% is scaled to controls: 0 for no effect and ±100 for the full control effect.

The compounds below were run against Cytochrome P450 2D6 (Homo sapiens) (UniProt P10635) (assay: Cytochrome panel assay with activity outcomes). Details: recombinant CYP, pro-luciferin dealkylation, luminescence, p450-cyp2d6; series mostly up to 57.1 µM; activity, negative = inhibition: at the top concentration.
Cytochrome P450 2D6 (Homo sapiens), sequence (P10635 whole entry, looked up): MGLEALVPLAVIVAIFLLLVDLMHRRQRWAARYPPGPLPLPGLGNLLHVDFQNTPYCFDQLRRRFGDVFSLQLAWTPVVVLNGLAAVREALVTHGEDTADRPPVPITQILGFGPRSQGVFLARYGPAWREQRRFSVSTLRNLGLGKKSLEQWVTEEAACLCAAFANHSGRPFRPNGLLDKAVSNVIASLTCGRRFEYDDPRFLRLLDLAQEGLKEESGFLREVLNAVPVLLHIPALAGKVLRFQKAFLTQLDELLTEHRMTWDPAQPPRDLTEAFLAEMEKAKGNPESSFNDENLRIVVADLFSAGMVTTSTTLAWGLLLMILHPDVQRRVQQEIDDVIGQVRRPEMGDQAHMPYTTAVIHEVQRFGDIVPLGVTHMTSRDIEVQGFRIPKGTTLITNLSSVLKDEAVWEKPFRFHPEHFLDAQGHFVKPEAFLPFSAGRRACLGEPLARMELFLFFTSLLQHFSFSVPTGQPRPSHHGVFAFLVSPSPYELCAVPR
With CCOC(=O)C1=C(CSc2nc3ccccc3s2)NC(=O)NC1c1cccc([N+](=O)[O-])c1 (configuration not stated) the “activity, negative = inhibition” value was -18.2%. COc1ccc(NC(=S)Nc2ccccc2)cc1 showed an activity, negative = inhibition of -11.8% [at 11.4 µM]. For Cc1cc2nc(C3CCCN(C(=S)Nc4ccccc4)C3)[nH]c2cc1C (configuration not stated), the “activity, negative = inhibition” value was -7.35%. In the case of O=C(c1ccco1)N1CCC2(CCCN(Cc3ccccc3)C2)CC1, the “activity, negative = inhibition” value is reported as -9.7%. CC1(C)C(=O)C(c2ccccc2)=C2CN3C(=O)N(CCc4ccccc4)C(=O)C3(Cc3ccccc3)C=C21 (configuration not stated) was tested, and the “activity, negative = inhibition” value was -0.396%. Cc1ccccc1NC1=NC(=S)N(c2ccccc2)C12CCOC(C)(C)C2 (configuration not stated) was tested, and the “activity, negative = inhibition” value was 0.784%. NC(=O)c1cc[n+](CC2=C(C(=O)[O-])N3C(=O)[C@@H](NC(=O)Cc4cccs4)[C@@H]3SC2)cc1 gave an activity, negative = inhibition of -1.02% [at 25.6 µM]. For Cc1nc2cncnc2n(Cc2ccc(F)cc2)c1=O, the “activity, negative = inhibition” value was -4.78%. With Cc1ccc(-n2c(-c3cc(C)n(C)n3)n[nH]c2=S)cc1 the “activity, negative = inhibition” value was -8.75%. In the case of COC(=O)c1sccc1NC(=O)CSc1ccccc1NS(=O)(=O)c1ccc(Cl)cc1, the “activity, negative = inhibition” value is reported as -0.426%. N#Cc1ccc(Oc2nc(C(N)=O)cc(-c3ccccc3)n2)cc1 was tested, and the “activity, negative = inhibition” value was -4.01%. For CCC[C@@H]1C[C@@]1(CCC)C(NC(=O)c1ccccc1)c1cccc(Cl)c1 (some centres not stated), the AC50 was 3.16 µM (active). For CCNc1ncc2nc(-c3cccs3)c(=O)n(Cc3cccs3)c2n1, the “activity, negative = inhibition” value was -19.8%. With Nc1ncnc2c1ncn2[C@@H]1O[C@@H](C(=O)NC2CC2)[C@H](O)[C@@H]1O the “activity, negative = inhibition” value was 2.36%. In the case of O=C(CN1CCCC1)N/N=C/c1ccc(-c2cccc(Cl)c2)o1, the “activity, negative = inhibition” value is reported as -20.7%. O=C(Nc1cc(C(F)(F)F)ccc1-n1cncn1)c1ccc(Br)cc1 was tested, and the “activity, negative = inhibition” value was -9.04%. With CCn1c(-c2ccccc2Cl)nn(CC(=O)Nc2ccc(OC)cc2)c1=S the “activity, negative = inhibition” value was -2.11%. In the case of CC(C)CN1CC2(CCN(C(=O)c3cccc(F)c3)CC2)C1, the “activity, negative = inhibition” value is reported as 7.2%. With Cc1ccccc1C(=O)Nc1cccc(NC(=S)NC(=O)c2cccs2)c1 the “activity, negative = inhibition” value was -4.72%. For CC(=O)c1cc(CC=C(C)C)c(O)cc1O, the AC50 was 14.1 µM (active). Cc1ccc2nc(SCC(=O)c3ccc4c(c3)OCO4)[nH]c2c1 was tested, and the AC50 was 4.47 µM (active). C[C@@H](C(=O)Nc1ccc2ccccc2c1)[C@@H]1C[C@@]1(C)[C@@H](N)c1ccccc1 was tested, and the AC50 was 12.6 µM (active). For COC(=O)[C@@]1(Cc2ccc(F)cc2)[C@H]2c3cc(C(=O)N4CCCC4)n(Cc4ccc(S(C)(=O)=O)cc4)c3C[C@H]2CN1C(=O)c1ccccc1, the “activity, negative = inhibition” value was -15.9%. Compound C#CCCCO/N=C1/C[C@@H](O)[C@@H](O)[C@@H]2[C@@H]3C(=O)N(CCC(=O)OCC)C(=O)[C@H]3CC[C@@H]12 has an activity, negative = inhibition of -5.32% [at 11.4 µM]. For Cc1cccc(N/C(N)=N/c2nc(C)cc(C)n2)c1, the AC50 was 2.82 µM (active). For Cn1c(=O)c2[nH]c(CCCCc3nc4c([nH]3)c(=O)n(C)c(=S)n4C)nc2n(C)c1=S, the activity, negative = inhibition was -8.04% [at 11.4 µM]. For Cc1cccc(NC(=O)CC2Nc3cccc4cccc(c34)NC2=O)c1 (configuration not stated), the AC50 was 14.1 µM (active). Cc1cc(NS(=O)(=O)c2ccc(NC(=O)CN3C(=O)c4ccccc4C3=O)cc2)nc(C)n1 was tested, and the “activity, negative = inhibition” value was -5.29%. For Cn1c(-c2ccc(F)cc2)cnc1NCc1cccc(F)c1, the AC50 was 0.0562 µM (active). For COc1ccc2c(c1OC)C(=O)OC2Nc1ncccc1C (configuration not stated), the “activity, negative = inhibition” value was -10.4%. COc1ccccc1CN1CC[C@@]2(CCCN(S(=O)(=O)c3ccccc3)C2)C1 was tested, and the AC50 was 0.01 µM (active). For Cc1occc1C(=O)NNC(=O)c1ccc(F)cc1, the “activity, negative = inhibition” value was -29%. For COc1ccc(-c2nc3cnc(N4CCNCC4)nc3n(C)c2=O)cc1, the “activity, negative = inhibition” value was -2.18%. With NCCCCN the “activity, negative = inhibition” value was 0.962%. CCOc1nc(N=C(N)N)nc2c(C)cccc12 was tested, and the “activity, negative = inhibition” value was -5.31%. With CCN(CC)CCCNC(=O)CC1Sc2ccccc2NC1=O (configuration not stated) the AC50 was 5.01 µM (active). CCOC(=O)CC1NC(=O)c2ccccc21 (configuration not stated) was tested, and the “activity, negative = inhibition” value was 11.6%. With O=C1C2CCCN2c2ccc(S(=O)(=O)N3CCOCC3)cc2N1Cc1cccc(C(F)(F)F)c1 (configuration not stated) the “activity, negative = inhibition” value was -28.2%. In the case of COc1ccc(O[C@H]2C=C[C@@H](c3ccccc3)O[C@H]2CO/N=C(/C)CCC(=O)OC[C@@H]2O[C@H](C#Cc3ccccc3)C=C[C@@H]2Oc2ccc(C)cc2)cc1, the activity, negative = inhibition is reported as 11.9% [at 11.4 µM]. Cn1c(COc2nnc(-c3ccc(Cl)cc3)c3ccccc23)nc2ccccc21 was tested, and the “activity, negative = inhibition” value was -36.4%. In the case of Nc1cc(Cl)ccc1Oc1ccccc1, the “activity, negative = inhibition” value is reported as -14.5%. With CS(=O)(=O)N1CCC[C@@]2(CCN(C(=O)Nc3cccc(F)c3)C2)C1 the “activity, negative = inhibition” value was 5.14%. With COC(=O)[C@@]1(Cc2ccc(F)cc2)[C@@H]2[C@@H](CC(=O)[C@H]2CC(=O)C(=O)N2CCCC2)CN1C(=O)c1ccccc1 the “activity, negative = inhibition” value was 0.0192%. In the case of COc1ccccc1CC(=O)O/N=C(\N)Cc1cccc2ccccc12, the “activity, negative = inhibition” value is reported as -5.92%. With O=C(c1ccncc1)N1CCC2(CC1)CCN(c1cccc(-c3ccccc3)c1)CC2 the AC50 was 7.94 µM (active). In the case of Cc1c(C(=O)Nc2cccc(C(F)(F)F)c2)oc2ccc(S(=O)(=O)N3CCOCC3)cc12, the “activity, negative = inhibition” value is reported as -8.55%. With N#CCCn1c(=O)c(CCc2ccccc2)nc2cnc(Nc3ccccc3)nc21 the “activity, negative = inhibition” value was 10.8%. Cc1nc2cnc(N3CCNCC3)nc2n(Cc2ccc(F)cc2)c1=O was tested, and the “activity, negative = inhibition” value was -15.6%. With c1ccc(Nc2nc(-c3cccnc3)nc3ccccc23)cc1 the “activity, negative = inhibition” value was -11.1%. With CCOC(=O)c1ccc(NC(=O)C2CCCO2)cc1 (configuration not stated) the “activity, negative = inhibition” value was 4.57%. COc1ccc(NC(=O)N2CCC3(CC2)CCN(C(=O)c2ccco2)CC3)cc1 was tested, and the “activity, negative = inhibition” value was 0.478%. For COc1ccccc1CNC(=O)CSc1nc2nc(C)cc(C)n2n1, the AC50 was 15.8 µM (active). With Cc1[nH]nc(-c2ccc(O)cc2O)c1-c1ccc(Cl)cc1 the AC50 was 3.55 µM (active). Nc1ncnc2c([C@@H]3O[C@@H](CO)[C@H](O)[C@@H]3O)nsc12 showed an activity, negative = inhibition of -0.815% [at 11.4 µM]. For CC1(C)[C@@H]2CC[C@]1(CC(=O)O)[C@H](Cl)C2, the activity, negative = inhibition was 6.22% [at 11.4 µM]. With C=CCn1c(SCC(=O)Nc2ncc(Cc3ccc(Br)cc3)s2)nnc1-c1ccncc1 the “activity, negative = inhibition” value was -19.6%. Cn1ncc(C#N)c1NC(=O)C1CC(c2ccc(Cl)cc2)=NO1 (configuration not stated) was tested, and the AC50 was 3.98 µM (active). With Cc1ccc(C(CC(=O)c2ccco2)SCCO)cc1 (configuration not stated) the “activity, negative = inhibition” value was -20.1%. With COCCNC(=O)CCn1nc(-c2ccc(Cl)cc2)ccc1=O the “activity, negative = inhibition” value was -2.97%. With O=C1CC(N2CCOCC2)C(=O)N1c1cccc(Cl)c1 (configuration not stated) the “activity, negative = inhibition” value was -1.45%. Work on Nc1c(OCC(=O)O)ccc2cc(S(=O)(=O)O)ccc12 yielded an activity, negative = inhibition of -4.66% [at 11.4 µM]. In the case of Cc1ccnc(NS(=O)(=O)c2ccc(N=[N+]=[N-])cc2)n1, the “activity, negative = inhibition” value is reported as 10.7% [at 11.4 µM]. In the case of CCCC[C@@H]1C[C@H]1C(NC(=O)c1cccs1)c1ccc(Cl)cc1 (some centres not stated), the AC50 is reported as “inactive”. In the case of O=C(CCNC(=O)Cn1cnc2ccccc2c1=O)NCC1COc2ccccc2O1 (configuration not stated), the “activity, negative = inhibition” value is reported as 16.6%. With Cc1ccccc1-c1nc(N(C)C)c2ccccc2n1 the AC50 was 12.6 µM (active). CCOC(=O)c1nc(N)sc1C(=O)OCC was tested, and the “activity, negative = inhibition” value was 17.3%. With COc1ccc2nc3c(c([Si](C)(C)C(C)(C)C)c2c1)Cn1c-3cccc1=O the AC50 was 2 µM (active).
